Bioassay records (PubChem)
HT1080NT lethal: qHTS for induction of synthetic lethality in tumor cells producing 2HG: qHTS for the HT-1080-NT fibrosarcoma cell line; HT-1080-NT fibrosarcoma viability, CellTiter-Glo ATP luminescence, 48 h; hit rate 1.6% among 360,000; Potency, µM (titrated, usually from 46.1 µM), for inactives: at the highest dose activity, negative = less viability, usual class: cytotoxic; AID 686970, 2013;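 further: NT is the 2HG producing partner of a matched IDH1 knockdown line; potency means the concentration at half of the fitted maximal effect; 0% = DMSO-treated cells and -100% = media-only wells without cells; nearly all actives have a fitted effect of over 55% in size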
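Viability by CellTiter-Glo luminescence after 48 h compound exposure at 37C of HT-1080-NT cells (750/well, RPMI, 5% FBS). % activity scaled between DMSO wells and medium-only wells, then curve-fitted and categorized by curve class.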
DT40 TDP1 no CPT: qHTS for Inhibitors of human tyrosyl-DNA phosphodiesterase 1 (TDP1): qHTS in cells in absence of CPT; Potency, µM (top dose mostly 46.2 µM), for the others: at the top dose activity change, negative = growth inhibition, usual class: inhibitors; AID 686978, 2013; hit rate 15% among 420,000; DT40 Tdp1-/- hTDP1 cells, no CPT, ATP luminescence, 48 h; further: potency means the concentration at half of the fitted maximal effect; nearly all actives have a fitted effect of over 55% in size
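Growth of hTDP1-complemented DT40 Tdp1-knockout cells is measured by ATP luminescence after at least 48 hr compound exposure at 37 °C, with DMSO substituting for the 20 nM CPT used in the parallel screen.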
DT40 TDP1 CPT: qHTS for Inhibitors of human tyrosyl-DNA phosphodiesterase 1 (TDP1): qHTS in cells in presence of CPT. hit rate 12% among 420,000. Potency, µM (series often up to 46.2 µM), inactives show at the highest dose activity change, negative = growth inhibition, most hits filed as inhibitors. chicken DT40 Tdp1-/-;hTDP1 cells + 20 nM CPT, ATP luminescence, 48 h. AID 686979, 2013; further: potency means the concentration at half of the fitted maximal effect; nearly all actives have a fitted effect of over 55% in size
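Chicken DT40 Tdp1-/- cells complemented with human TDP1, 400 cells/well, exposed to compounds plus 20 nM camptothecin for at least 48 h at 37 C; viability read as ATP content by CellTiter-Glo luminescence.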
HT1080 IDH1KD tx: qHTS for induction of synthetic lethality in tumor cells producing 2HG: qHTS for the HT-1080-IDH1KD cell line; HT-1080 IDH1 knockdown viability, ATP luminescence, 48 h; Potency, µM (highest dose often 46.1 µM), inactives show at the highest dose activity, negative = toxicity, most hits filed as cytotoxic; hit rate 2% among 360,000; AID 686971, 2013;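 further: potency means the concentration at half of the fitted maximal effect; 0% = DMSO wells and -100% = cell-free medium wells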
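Assay cells: HT-1080 with IDH1 knockdown, 750 per well, RPMI/5% FBS. Exposure: 48 h at 37 °C following 2 h pre-incubation. Read: CellTiter-Glo luminescence; fitted concentration-response, curve class assigned.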
IL1B secr inh: qHTS for Inhibitors of Inflammasome Signaling: IL-1-beta AlphaLISA Primary Screen; THP-1 LPS/ATP IL-1B secretion, AlphaLISA, 16 h; active compounds read low; activity change, % at 57.5 µM; hit rate 4.7% among 360,000; in the data active means activity change below about -50%; inconclusive means mostly about -30% to -49%
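THP-1 cells pretreated 1 hr with compounds (up to 57.5 uM final), then stimulated with LPS (250 ng/mL final) plus ATP (1.25 mM final); secreted IL-1B measured by AlphaLISA after 16 hr, decreased signal indicating inhibition.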
An asterisk follows results filed as active; i = inactive; ? = inconclusive; · = no result shown; [ ] = dose if it differs, or a comment. An excerpt weighted towards active compounds, which were near 19% of everything screened. Unless noted, the call rests on the fitted dose curve; in most records, active means well fitted curve in the direction sought with a large enough effect; inconclusive means small, poorly fitted or top-dose-only effect, or another doubt; inactive means no such curve, though single readings can be large; an effect the other way counts as inactive or inconclusive. Unless noted, on the % scale 0 is the no-effect control and ±100 the full control effect.

SMILES | HT1080NT lethal | DT40 TDP1 no CPT | DT40 TDP1 CPT | HT1080 IDH1KD tx | IL1B secr inh
C/C(=N\Nc1cc(Cl)nc(C)n1)c1ccc(Cl)c(Cl)c1 | 11% | -14% | -11% | 8% | 8
COCCCN1C(=O)C(CC(=O)NCc2ccco2)CC(C(=O)N(C)C)=C1C (centres undefined) | 1% | 3% | -6% | -1% | 23
O=C(NNc1c2ccccc2nc2ccccc12)c1ccc(O)cc1 | -7% | ? | 13µM* | -20% | -22
O=C(C[n+]1ccncc1)c1cccc([N+](=O)[O-])c1 | · | -18% | ? | · | ·
COC(=O)[C@]12CCCCC=C1N(CCC1=CCCCC1)C(=O)[C@H](CC(=O)NCc1ccccc1)C2 | -14% | ? | ? | -14% | -13
COC(=O)c1cc2oc3ccccc3c2n1Cc1nc(-c2ccc(OC)cc2)oc1C | · | -11% | ? | · | ·
CN(C)c1ccc(O)c2c1CC1CC3[C@@H](N(C)C)C(=O)C(C(N)=O)C(=O)[C@]3(O)C(=O)C1C2=O (some centres undefined) | · | 4.1µM* | 6.5µM* | · | -20
Cc1cc(Nc2cccc(F)c2)nc(NCc2ccccc2)n1 | ? | 5.8µM* | 4.1µM* | ? | -102*
COc1ccccc1-c1cncnc1Nc1ccc(F)cc1 | · | -11% | 7% | · | ·
CC1=NN(C(=O)c2ccccc2Cl)C(O)(c2cccnc2)C1 (centres undefined) | 12% | 5.8µM* | ? | 7% | -7
CC1=C(C(=O)OC(C)C)C(c2ccc(Cl)cc2)n2c(s/c(=C\c3ccc(OCC(=O)O)cc3)c2=O)=N1 (centres undefined) | -2% | ? | -27% | -1% | -4
COc1ccc(-c2onc(C)c2C)cc1S(=O)(=O)N1CCN(c2ccc(Cl)cc2)CC1 | · | 8% | 7% | · | ·
O=S(=O)(CCN1CCN(c2ccccc2O)CC1)c1cc(Cl)ccc1Cl | 2% | ? | ? | -7% | -12
O=C(CO/N=C/c1ccc(OC(F)F)cc1)NC1CCCCCC1 | -14% | ? | ? | -1% | -57*
Oc1ccc2ccccc2c1C=Nc1ccccc1Br | -24% | -25% | 3% | -27% | 24
COc1cc(NC(=O)c2cccc([N+](=O)[O-])c2)ccc1NC(=O)c1cc2ccccc2o1 | -3% | 8.2µM* | ? | -3% | -1
O=C(Oc1cccc(NC2=NS(=O)(=O)c3ccccc32)c1)c1cccnc1 | 2% | -28% | ? | 13% | -4
COc1ccc(CN2Cc3ccccc3OC(c3ccccc3OC)C2)cc1O (centres undefined) | · | ? | 3%[9.04 µM] | · | ·
CCN(CC)c1ccc(NS(=O)(=O)c2cn(C)c(=O)n(C)c2=O)c(C)c1 | -2% | 3% | 6% | -1% | 21
Cc1ccccc1NC(=O)c1cccc(N2C(=O)C3C4CC(C(Br)C4Br)C3C2=O)c1 (centres undefined) | 5% | 1% | -1% | 14% | 14
COc1ccc(C2=NN(C(=O)c3cccs3)C(c3ccc(OC)cc3)C2)cc1 (centres undefined) | 5% | 18µM* | ? | 5% | ?
Cc1cccc(NC(=O)c2cc(S(=O)(=O)N3CCCCC3)ccc2Cl)n1 | 2% | ? | -29% | -2% | 19
Cc1cc(C)n(-c2ccc(C(=O)NCc3cccs3)cc2)n1 | 7% | ? | -27% | 21% | ?
COc1ccc(NC(=O)c2c(NCc3cccs3)sc3c2CCCCC3)c(OC)c1 | · | 15µM* | ? | · | ·
CC(OC(=O)CNC(=O)c1sc2ccccc2c1Cl)c1ccccc1 (centres undefined) | 16% | -6% | -17% | 8% | 7
SMILES | HT1080NT lethal | DT40 TDP1 no CPT | DT40 TDP1 CPT | HT1080 IDH1KD tx | IL1B secr inh
Cc1ccccc1-c1cccc([C@@H]2C[C@H]3[C@H](CON3C)CN2Cc2cc(Cl)cc(Cl)c2)c1 | 4% | 23µM* | ? | 4% | -19
CCOc1ccc(S(=O)(=O)N2CCN(C(=O)c3ccc(Cl)c(S(=O)(=O)N4CCOCC4)c3)CC2)cc1 | -2% | ? | ? | 0% | -13
CCc1ccc2[nH]c3nc(SCc4nnc(-c5ccc(C)cc5)o4)nnc3c2c1 | 11% | ? | ? | 9% | 26
COc1ccc(NC(=O)Cn2cnc3ccc(S(=O)(=O)N4CCC(C)CC4)cc3c2=O)cc1OC | · | ? | 26µM* | · | ·
O=c1c(Cl)c(Cl)cnn1-c1ccccc1 | 4.1µM* | 3.3µM* | 2.9µM* | 4.6µM* | -99*
CCCCSc1oc(-c2ccco2)nc1S(=O)(=O)c1ccccc1 | -1% | ? | ? | -11% | ?
CCN1C(=O)/C(=C\N2CCN(C)CC2)SC1=S | 14% | -16% | -30% | 23% | 2
COc1cc(CNC(=O)C2CCCCN2S(=O)(=O)c2ccc(F)cc2)cc(OC)c1OC (centres undefined) | · | 12µM* | ? | · | ·
Cc1ccc(C(=O)Nc2nc(-c3ccccn3)cs2)cc1S(=O)(=O)N1CCOCC1 | 18µM* | 0.73µM* | 1.3µM* | 4.6µM* | 171
COc1cccc(C2c3c(oc4ccccc4c3=O)C(=O)N2CCCN2CCOCC2)c1OC (centres undefined) | 0% | 7% | 0% | 17% | 11
CN(C(=O)CSc1nnnn1C)C1(C#N)CCCCC1 | 1%[9.24 µM] | 8% | -12% | 21% | 8
CC1CCN(CCc2nc3cc(NC(=O)Nc4ccccc4)ccc3n2C)CC1 | 0% | ? | 21µM* | 14% | -2
CC1(C(=O)Nc2ccc3c(c2)OCO3)CCN1C(=O)CC1CC1 (centres undefined) | 27% | -9% | -12% | 30% | 54
COc1ccc(-n2ccnc2CN2CCCC(CO)(Cc3cccc(OC)c3)C2)cc1 (centres undefined) | -24% | 26µM* | ? | -5% | 2
CC1(C(=O)OCC(=O)NCCNC(=O)COC(=O)C2(C)CC2(Cl)Cl)CC1(Cl)Cl (centres undefined) | -2% | 16µM* | ? | -7% | 4
CC1=NN(c2ccccc2)C(=O)C1C=Nc1ccccc1O (centres undefined) | ? | 18µM* | ? | ? | 167
Cc1cc(Cl)ccc1OC(C)C(=O)Nc1ccc([N+](=O)[O-])cn1 (centres undefined) | -15% | ? | ? | -19% | -69*
Cc1ccc(C)c(NC(=O)c2ccc3c(=O)n4c(nc3c2)CCC4)c1 | 8% | ? | -6% | 3% | -1
